Laboratory results: PubChem BioAssay
Calls of active or inactive are those of the source.

What was measured:
[1] = tested on: PRMT1 (protein arginine N-methyltransferase 1); assay: PRMT1 binders on small-molecule microarrays, primary screen, biochemical, small-molecule microarray, 635 nm fluorescence (AID 1088); conditions: small-molecule microarray binding, higher = more signal;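 further: binding of Prmt1 protein to compounds spotted on small-molecule microarray slides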
[2] = yeast growth modulation, basal conditions, primary screen, YJM789 clinical isolate, OD600, 24 h (AID 1089);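 further: growth of clinical yeast isolate S. cerevisiae YJM 789 seeded 1000 cells per well; test concentration not given here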; conditions: S. cerevisiae YJM789 growth, higher = more signal, called active from +8 up or from −8 down
[3] = fission yeast growth modulation, primary screen, strain 972, OD600, 24 h, no modulator (AID 1090);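 further: basal condition with compound alone and no growth modifier present; test concentration not given here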; conditions: S. pombe 972 growth, higher = more signal, called active from +8 up or from −8 down
[4] = S. cerevisiae growth modulation with rapamycin, primary screen, strain BY4716, OD600, 96 h (AID 1091); conditions: higher = more signal, called active from +8 up or from −8 down; further: test concentration not given here
[5] = molecular target: Torsin-1A-interacting protein 2 (Homo sapiens) (UniProt Q8NFQ8); assay: LULL1 binders on small-molecule microarray, primary screen, cell lysate, human LULL1 lysate, 635/667 nm fluorescence (AID 1092); conditions: hLULL1 lysate binding, 635 nm fluorescence, higher = more signal;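 further: probe is lysate of COS7 cells overexpressing human LULL1; score merges per-feature 667 nm fluorescence with signal-to-noise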
Chain of Torsin-1A-interacting protein 2 (Homo sapiens) (Q8NFQ8 whole entry, looked up): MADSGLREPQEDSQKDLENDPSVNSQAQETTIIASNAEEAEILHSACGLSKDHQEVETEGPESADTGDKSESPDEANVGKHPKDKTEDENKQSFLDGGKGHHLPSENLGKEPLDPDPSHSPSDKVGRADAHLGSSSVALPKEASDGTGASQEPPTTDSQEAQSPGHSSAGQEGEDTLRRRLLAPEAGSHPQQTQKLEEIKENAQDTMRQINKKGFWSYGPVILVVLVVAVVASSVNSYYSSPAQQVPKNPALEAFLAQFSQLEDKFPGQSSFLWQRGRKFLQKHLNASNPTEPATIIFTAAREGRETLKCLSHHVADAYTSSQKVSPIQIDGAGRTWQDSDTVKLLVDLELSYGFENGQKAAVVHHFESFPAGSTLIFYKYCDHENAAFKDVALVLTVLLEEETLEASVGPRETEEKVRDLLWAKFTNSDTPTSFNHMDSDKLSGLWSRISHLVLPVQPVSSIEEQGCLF

[6] = E. coli growth modulation, two-sided OD650, primary screen, E. coli filamentation project, strain DRC41, 24 h (AID 1093); conditions: OD650, 24 h, higher = more signal, called active from +8 up or from −8 down;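 further: MC1000 strain lacking acrAB efflux and sulA so SOS filamentation is blocked; test concentration not given here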
[7] = small-molecule microarray binders of probe aLefty2, primary screen, biochemical, biotinylated probe, 635/667 nm fluorescence (AID 1094); conditions: higher = more signal;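 further: score merges spot fluorescence near 667 nm with spot signal-to-noise ratio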
[8] = tested on: Noggin (protein binding on small-molecule microarray); assay: Noggin binders on small-molecule microarray, primary screen, biochemical, 635/667 nm fluorescence (AID 1095); conditions: 635 nm fluorescence, higher = more signal;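 further: score merges 667 nm feature fluorescence with signal to noise over triplicate slides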
[9] = molecular target: Neurogenic locus notch homolog protein 3 (Homo sapiens) (UniProt Q9UM47); assay: NOTCH3 binders on small-molecule microarray, primary screen, biochemical, 635/667 nm fluorescence (AID 1096); conditions: NOTCH3 binding, 635 nm fluorescence, higher = more signal
Chain of Neurogenic locus notch homolog protein 3 (Homo sapiens) (Q9UM47 whole entry, looked up): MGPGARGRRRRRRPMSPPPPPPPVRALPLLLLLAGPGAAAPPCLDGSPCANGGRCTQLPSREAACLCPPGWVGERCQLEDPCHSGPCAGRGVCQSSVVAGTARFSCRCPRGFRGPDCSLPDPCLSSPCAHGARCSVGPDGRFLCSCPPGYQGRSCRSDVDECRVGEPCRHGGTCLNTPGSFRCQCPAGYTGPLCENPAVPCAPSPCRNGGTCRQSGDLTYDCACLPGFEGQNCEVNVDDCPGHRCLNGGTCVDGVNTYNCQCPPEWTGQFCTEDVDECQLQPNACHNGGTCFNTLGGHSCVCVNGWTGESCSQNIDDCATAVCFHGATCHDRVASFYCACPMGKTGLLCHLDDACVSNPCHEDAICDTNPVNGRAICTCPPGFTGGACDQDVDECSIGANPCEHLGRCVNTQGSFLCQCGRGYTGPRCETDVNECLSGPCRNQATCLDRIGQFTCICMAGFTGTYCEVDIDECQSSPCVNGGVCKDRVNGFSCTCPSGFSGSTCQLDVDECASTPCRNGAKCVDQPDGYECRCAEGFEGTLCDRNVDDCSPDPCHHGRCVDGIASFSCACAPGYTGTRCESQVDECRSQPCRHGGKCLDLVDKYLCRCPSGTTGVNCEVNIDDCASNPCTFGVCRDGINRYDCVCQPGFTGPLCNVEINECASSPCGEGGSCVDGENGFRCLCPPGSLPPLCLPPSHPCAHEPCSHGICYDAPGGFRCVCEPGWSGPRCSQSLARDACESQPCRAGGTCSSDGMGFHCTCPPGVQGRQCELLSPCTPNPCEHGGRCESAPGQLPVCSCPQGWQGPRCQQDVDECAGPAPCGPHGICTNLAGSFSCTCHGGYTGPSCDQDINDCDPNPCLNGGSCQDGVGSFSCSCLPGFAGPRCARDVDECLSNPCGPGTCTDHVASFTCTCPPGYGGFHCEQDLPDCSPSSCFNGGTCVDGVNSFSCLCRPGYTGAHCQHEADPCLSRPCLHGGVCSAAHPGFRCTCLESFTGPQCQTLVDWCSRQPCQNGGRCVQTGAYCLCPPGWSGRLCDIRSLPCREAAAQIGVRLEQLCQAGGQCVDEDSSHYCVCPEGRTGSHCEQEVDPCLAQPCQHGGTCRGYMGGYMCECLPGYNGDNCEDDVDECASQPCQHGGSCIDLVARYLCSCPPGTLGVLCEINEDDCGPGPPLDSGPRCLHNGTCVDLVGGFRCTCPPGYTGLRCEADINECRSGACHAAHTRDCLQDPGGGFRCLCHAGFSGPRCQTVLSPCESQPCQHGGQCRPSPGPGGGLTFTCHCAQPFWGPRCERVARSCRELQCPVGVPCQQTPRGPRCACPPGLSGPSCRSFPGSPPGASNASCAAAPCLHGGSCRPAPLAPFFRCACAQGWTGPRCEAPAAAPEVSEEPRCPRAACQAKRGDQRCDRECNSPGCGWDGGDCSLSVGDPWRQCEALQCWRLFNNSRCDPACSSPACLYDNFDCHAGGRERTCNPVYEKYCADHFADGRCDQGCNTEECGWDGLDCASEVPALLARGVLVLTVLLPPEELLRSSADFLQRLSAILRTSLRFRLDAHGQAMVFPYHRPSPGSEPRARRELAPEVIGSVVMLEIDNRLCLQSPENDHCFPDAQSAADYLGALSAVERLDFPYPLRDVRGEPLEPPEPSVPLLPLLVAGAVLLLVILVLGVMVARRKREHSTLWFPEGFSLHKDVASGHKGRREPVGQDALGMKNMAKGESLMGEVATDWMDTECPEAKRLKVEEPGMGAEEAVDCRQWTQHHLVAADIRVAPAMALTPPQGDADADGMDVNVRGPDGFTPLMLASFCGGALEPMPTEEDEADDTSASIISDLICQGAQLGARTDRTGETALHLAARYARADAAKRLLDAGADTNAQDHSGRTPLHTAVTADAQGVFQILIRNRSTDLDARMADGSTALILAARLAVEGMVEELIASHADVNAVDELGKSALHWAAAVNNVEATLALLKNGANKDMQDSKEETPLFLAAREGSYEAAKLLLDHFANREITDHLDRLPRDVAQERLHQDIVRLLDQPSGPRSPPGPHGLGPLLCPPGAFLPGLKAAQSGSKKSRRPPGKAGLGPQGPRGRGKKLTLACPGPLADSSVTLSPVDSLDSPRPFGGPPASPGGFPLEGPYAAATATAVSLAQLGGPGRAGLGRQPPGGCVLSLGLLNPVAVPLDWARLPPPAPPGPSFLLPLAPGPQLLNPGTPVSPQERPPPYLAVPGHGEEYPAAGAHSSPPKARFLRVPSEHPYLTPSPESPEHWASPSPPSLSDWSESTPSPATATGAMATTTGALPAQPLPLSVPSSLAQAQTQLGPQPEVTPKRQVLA

[10] = small-molecule microarray binders of probe aEGFR, primary screen, biochemical, biotinylated probe, 635/667 nm fluorescence (AID 1097); conditions: higher = more signal;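 further: probe is a biotinylated anti-EGFR antibody binding compounds printed on slides; score combines fluorescence near 667 nm and signal to noise of each spot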

Compound	composite z-score [1]	z-score [2]	z-score [3]	z-score [4]	composite z-score [5]	z-score [6]	composite z-score [7]	composite z-score [8]	composite z-score [9]	composite z-score [10]
C[n+]1ccc2ccc(O)cc2c1	1.56	0.0119 (inactive)	-0.208 (inactive)	2.96 (inactive)	1.14	-0.992 (inactive)	-0.0562	1.01	1.05	-0.0453
Cn1c2c(c3ccccc31)C(=O)C1NC2C=CC1(C)C(=O)OCc1ccccc1 (stereo not given)	0.417	-0.566 (inactive)	0.35 (inactive)	-0.233 (inactive)	3.1	-1.01 (inactive)	-0.0097	-2.04	-0.258	-0.264
Cc1ccccc1/C=C/C=O	-1.47	-1.01 (inactive)	-3.42 (inactive)	-0.402 (inactive)	-0.672	0.35 (inactive)	-0.13	-0.13	-1.63	-0.307
CO[C@H]1O[C@H](CO)[C@@H](OC(=O)Nc2cccc(F)c2)[C@H](OC(=O)Nc2ccccc2-c2ccccc2)[C@@H]1OC(=O)Nc1ccccc1-c1ccccc1	1.55	2.1 (inactive)	1.88 (inactive)	-1.23 (inactive)	3.34	0.675 (inactive)	0.134	0.615	1.05	-0.013
CCOC(=O)C1=C[C@@H](C(C)(C)C)N(S(=O)(=O)c2ccc(C)cc2)[C@H]1c1ccc(Cl)c(Cl)c1	1.46	0.771 (inactive)	1.71 (inactive)	2.44 (inactive)	2.68	-0.875 (inactive)	0.201	0.346	1.09	0.239
O=c1cccc(-c2ccc3ccccc3c2)o1	-0.387	-11.9 (active)	-15 (active)	-3.02 (inactive)	-0.0751	1.82 (inactive)	0.0673	-0.0993	-0.349	-0.138
C=C[C@H](C)[C@H](O)c1ccc(OCCO)cc1	-0.647	0.132 (inactive)	-0.404 (inactive)	-0.539 (inactive)	-1.2	0.943 (inactive)	0.19	-1.19	-1.11	-0.397
COc1ccc([Si](C)(C)[C@@H]2[C@@H](CCO)O[C@]3(C(=O)N(Cc4cccc(N(C=O)c5ccccc5)c4)c4ccccc43)[C@H]2C)cc1	1.12	1.35 (inactive)	0.946 (inactive)	9.98 (active)	0.745	1.03 (inactive)	-0.0719	0.145	0.258	-0.201
CCCNC(=O)[C@@]1(c2ccc([N+](=O)[O-])cc2)CC(=O)N(CC23CC4CC(CC(C4)C2)C3)[C@@H]1c1ccc(CO)cc1I	1.14	0.804 (inactive)	1 (inactive)	5.52 (inactive)	1.53	0.136 (inactive)	0.0962	0.367	0.243	0.141
COC(=O)c1nc2oc1CC[C@@H](CO)NC(=O)N(C)Cc1cn(nn1)C[C@H](Cc1ccccc1)NC2=O	0.594	0.654 (inactive)	-3.35 (inactive)	-0.858 (inactive)	2.59	2.05 (inactive)	-0.139	1.04	0.175	-0.181
COc1ccc([Si](C)(C)[C@H]2[C@H](CC(=O)N3Cc4ccccc4C[C@H]3CO)O[C@@]3(C(=O)N(Cc4cccc(I)c4)c4ccccc43)[C@@H]2C)cc1	1.55	-0.413 (inactive)	0.603 (inactive)	2.75 (inactive)	-0.48	1.2 (inactive)	-0.119	2.05	0.863	-0.0758
COc1ccc([Si](C)(C)[C@H]2[C@H](CCO)O[C@@]3(C(=O)N(Cc4ccccc4)c4ccc(N5C(=O)COc6ccccc65)cc43)[C@@H]2C)cc1	-0.171	0.773 (inactive)	-0.494 (inactive)	5.54 (inactive)	1.14	1.45 (inactive)	0.0365	0.177	0.246	-0.126
O=C1OCC=C[C@H]2OC34C=CCN(c5ccc6ccccc6c5)C(=O)[C@H]3N(CCO)C(=O)[C@@H]4[C@@H]12 (stereo not given in full)	0.491	0.689 (inactive)	0.0739 (inactive)	-0.409 (inactive)	0.951	-0.746 (inactive)	-0.0841	-1.58	-0.127	-0.281
C=CC[C@]1(C(=O)NCCN2CCOCC2)N=C(c2ccc(OCCCO)cc2)O[C@H]1c1ccccc1N=[N+]=[N-]	1.58	-0.941 (inactive)	-1.41 (inactive)	-0.523 (inactive)	3	1.74 (inactive)	0.432	0.0879	0.991	0.509
CN1C(=O)C2C=CC(C(O)c3ccccc3)N(NC(=O)OC(C)(C)C)C2C1=O (stereo not given)	0.408	0.382 (inactive)	1.52 (inactive)	1.45 (inactive)	2.93	-0.828 (inactive)	0.0875	-0.201	0.497	0.0182
